HCV inh: inhibitors of hepatitis C virus infection; Potency, µM (doses to about 41.8 µM), inactives show at the highest dose activity change, negative = inhibition, most hits filed as inhibitors; AID 651820; Huh7.5.1 HCVcc-Cre infection, luciferase reporter, 44 h; 340,000 compounds, 3.4% hits; also: potency is read from the fitted curve at half-maximal effect
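Cells seeded at 1,000/well and cultured 4 h, then compounds added followed by HCVcc-Cre virus (~0.5 moi). After 44 h further culture, luciferase substrate was added, plates held 15 min at room temperature, and luminescence read for 15 sec.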
Pf growth 48h: inhibits P. falciparum growth in the first generation, 48 h | Potency, µM (highest dose often 28.7 µM), for inactives: at the top dose activity change, negative = inhibition, hits mostly inhibitors | 310,000 compounds, 5.9% hits | AID 504832 | P. falciparum luciferase growth in erythrocytes, 48 h; also: potency is read from the fitted curve at half-maximal effect
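In quantitative HTS format, infected erythrocytes bearing luciferase-reporter parasites were treated for a single generation at 37 C. Luminescence after adding detection reagent served as the growth measure.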
Pf growth 96h: P. falciparum growth inhibition at 96 hours; P. falciparum luciferase reporter growth, 96 h; Potency, µM (highest dose often 28.7 µM), inactives show at the top dose activity change, negative = inhibition, usual class: inhibitors; 320,000 compounds, 6.9% hits; also: potency is read from the fitted curve at half-maximal effect
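Two-generation exposure (96 h) targets delayed-death phenotype. Reporter parasites carrying integrated firefly luciferase, in red cells at 2% hematocrit and 0.05% parasitemia final, kept at 37 C, 5% CO2; luminescence loss indicates inhibition.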
Marburg entry inh: inhibitors of Marburg virus binding or cell entry | Marburg virus pseudotyped entry inhibition, cell reporter | Potency, µM (highest dose often 37.8 µM), inactives show top-dose activity change, negative = inhibition, usual class: inhibitors | 300,000 compounds, 1.8% hits | AID 540276; calls by dose curve; tested in HEK293 cells; also: potency is read from the fitted curve at half-maximal effect
HCMV antiviral: blocks human cytomegalovirus replication | HFF cells, HCMV-luciferase reporter, 72 h; stronger effect = lower value | 410,000 compounds, 4.5% hits | activity change, negative = inhibition, % at 57.5 µM; in the data active = activity change below about -60%; inconclusive = no clear call, values can overlap the other calls; inactive = above about -39%
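Inhibition of viral replication was scored as loss of reporter luminescence in HFFs infected with HCMV-luciferase (MOI 1 PFU/cell) for 72 h; compounds tested at 2 doses, normalized to buffer and Salinomycin controls.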
LASV entry inh: blocks Lassa virus binding to or entry into cells; Lassa virus pseudotype entry inhibition, cell reporter; Potency, µM (titrated, usually from 37.9 µM), without a hit: at the highest dose activity change, negative = inhibition, actives largely listed as inhibitors; 300,000 compounds, 1.2% hits; calls by dose curve; tested in HEK293 cells; also: potency is read from the fitted curve at half-maximal effect; nearly all actives have a fitted effect of over 50% in size
The depositor's hits bear a star; [ ] = remark or other dose. A selection: hits, their analogues and other compounds. The true share with any hit is near 14%. Unless noted, calls follow the shape of the dose curve; as a rule, active = well fitted inhibition curve with a large enough effect; inconclusive = small, poorly fitted or top-dose-only effect, or another doubt; inactive = no such curve, though single readings can be large or run the other way. % is scaled to controls: 0 for no effect and ±100 for the full control effect.

`CN(Cc1ccc(F)cc1)Cc1nc(-c2ccccc2)no1` gave HCV inh 2.6%, Pf growth 48h -3.1%, Pf growth 96h 10.4µM*, Marburg entry inh 6.5%, HCMV antiviral 62.2 and LASV entry inh 2.3%.
CN(C)C(=O)CSc1nc2ccccc2c(=O)[nH]1 was read as HCV inh 28.3%, Pf growth 48h 5.2%, Pf growth 96h inconclusive, Marburg entry inh 12.4%[46.1 µM], HCMV antiviral -5.2 and LASV entry inh 8.9%.
Screening Cc1ccc(NC(=O)C(NC2CCCC2)c2ccccc2)cc1Cl (stereo not drawn) returned HCV inh -14.1%, Pf growth 48h 13.1µM*, Pf growth 96h 11.7µM*, Marburg entry inh inconclusive, HCMV antiviral 6.4 and LASV entry inh inconclusive.
`C#CCCCON=C1C[C@@H](O)[C@H](O)[C@H]2[C@@H]3C(=O)N(Cc4ccc5c(c4)OCO5)C(=O)[C@@H]3CC[C@@H]12` gave Marburg entry inh -6.7%[14.2 µM].
Screening S=C(NNc1ccnc2cc(Cl)ccc12)Nc1ccc(Cl)cc1Cl returned HCV inh 5.62µM*, Pf growth 48h 1.85µM*, Pf growth 96h 0.738µM* and HCMV antiviral 0.0.
`C=CCn1c(SCC(=O)NC2CCCC2)nc2c([nH]c3ccccc32)c1=O` gave HCV inh -3.9%, Pf growth 48h 99.6%, Pf growth 96h 37.5%, Marburg entry inh 11.0%, HCMV antiviral -90.1* and LASV entry inh -13.1%.
Screening CSCCC(NC(=O)c1ccccc1Br)C(=O)NCc1ccc(F)cc1 (stereo not drawn) returned HCV inh 4.7%, Pf growth 48h -5.8%, Pf growth 96h -10.2% and HCMV antiviral -63.1*.
`CCOC(=O)NC(=O)CSc1ccc(S(=O)(=O)N(C)C2CCCCC2)cn1` gave HCV inh 9.6%, Pf growth 48h 6.57µM*, Pf growth 96h 13.1µM* and HCMV antiviral 0.0.
`COc1ccc(Cl)cc1NC(=O)CSc1nc(=O)n(Cc2ccco2)c2c1CCC2` gave HCMV antiviral -22.9 and LASV entry inh -25.6%[46.1 µM].
`Cc1cccc(C(C)C)c1NC(=O)c1ccc2c(c1)CCN2S(C)(=O)=O` gave Marburg entry inh 10.9%[46.1 µM], HCMV antiviral -10.6 and LASV entry inh 17.7%[46.1 µM].
For COc1ccc(CCNC(=O)c2cnc3sc(N4CCCC4)nn3c2=O)cc1OC the results were HCMV antiviral -0.5 and LASV entry inh -21.3%[46.1 µM].
Cc1nc2ccccc2c(=O)n1/N=C/c1ccccn1 was read as HCV inh -5.5%, Pf growth 48h 166.5%, Pf growth 96h 111.3%, Marburg entry inh 18.5%, HCMV antiviral inconclusive and LASV entry inh 26.3%.
CCC(NC(=S)NC1CCCCC1)c1ccc(C(C)C)cc1 (stereo not drawn) was read as Pf growth 48h 8.28µM*, Pf growth 96h 3.29µM* and HCMV antiviral -38.9.
`Cc1ccc(S(=O)(=O)NCCSc2nnnn2-c2ccc(C(N)=O)cc2)cc1` gave HCV inh -1.2%, Pf growth 48h inconclusive, Pf growth 96h inconclusive, Marburg entry inh -2.9% and HCMV antiviral -38.9.
Screening CCCCN(c1ccccc1)S(=O)(=O)c1ccc2c(c1)CCN2C(=O)CCC(=O)O returned HCV inh 15.3%, Pf growth 48h inconclusive, Pf growth 96h 9.28µM*, Marburg entry inh 1.6%, HCMV antiviral -14.4 and LASV entry inh 10.9%.
Cc1cc2cc(CN(CCCN3CCOCC3)C(=O)NC3CCCCC3)c(=O)[nH]c2cc1C was read as HCV inh inconclusive, Pf growth 48h 4.65µM*, Pf growth 96h 240.2%, Marburg entry inh -18.2%, HCMV antiviral 40.9 and LASV entry inh 3.3%.
CC(C)c1ccc2[nH]c(O)c(N=NC(=O)c3ccc(CSc4nncn4C)cc3)c2c1 was read as HCV inh -0.1%, Pf growth 48h -16.7%, Pf growth 96h 5.22µM*, Marburg entry inh 17.1%, HCMV antiviral -2.3 and LASV entry inh 13.2%.
For CCC(Nc1ccc(-c2nc(-c3cccnc3)no2)cc1[N+](=O)[O-])c1ccccc1 (stereo not drawn) the results were Marburg entry inh -0.7%[46.1 µM], HCMV antiviral -21.1 and LASV entry inh -12.0%[46.1 µM].
O=C(CNc1cc([N+](=O)[O-])ccc1NCCO)Nc1cccc(S(=O)(=O)N2CCCCC2)c1 was read as HCV inh inconclusive, Pf growth 48h inconclusive, Pf growth 96h -29.3% and HCMV antiviral -2.7.
`COc1ccc(C(C#N)=Cc2ccccc2OC)cc1` gave HCMV antiviral -88.1*.
For CC(C)Oc1ccc(C(=O)OCC(=O)NCCNC(=O)COC(=O)c2ccc(OC(C)C)cc2)cc1 the results were HCV inh -5.0%, Pf growth 48h inconclusive, Pf growth 96h 13.1µM* and HCMV antiviral 49.4.
For O=C(Nc1ccc2nc(SCC(=O)N3CCc4ccccc43)sc2c1)c1cccc(Cl)c1 the results were Marburg entry inh 24.4%[46.1 µM], HCMV antiviral 36.9 and LASV entry inh -6.1%[46.1 µM].
`Cc1ccccc1NC(=O)c1sc2nc3n(c(=O)c2c1C)N=C(c1ccccc1)CS3` gave Marburg entry inh -8.6%[46.1 µM], HCMV antiviral 23.1 and LASV entry inh -5.4%[46.1 µM].
For CCOc1ncccc1C(=O)N1CCN(c2cc(Cl)ccc2C)CC1 the results were HCV inh inconclusive, Pf growth 48h -30.8%, Pf growth 96h inconclusive, Marburg entry inh inconclusive, HCMV antiviral -19.2 and LASV entry inh inconclusive.
Screening CC(=O)CCc1ccc(OCC(O)CNC2CCCc3ccccc32)cc1 (stereo not drawn) returned HCV inh inconclusive, Pf growth 48h inconclusive, Pf growth 96h inconclusive, Marburg entry inh inconclusive, HCMV antiviral -73.2* and LASV entry inh -10.9%.
Screening CCN1C(=O)[C@H]2[C@@H](c3ccc(-c4ccccc4)cc3)N[C@@](Cc3ccccc3)(C(=O)OC)[C@H]2C1=O returned HCV inh 15.1%, Pf growth 48h 10.4µM*, Pf growth 96h inconclusive and HCMV antiviral -21.3.
COc1ccc(N2CCN(C(=O)c3ccc(CNS(=O)(=O)c4cccc(OC)c4)cc3)CC2)cc1 was read as HCV inh 3.55µM*, Pf growth 48h -11.9%, Pf growth 96h 2.1%, Marburg entry inh -18.6%[46.1 µM], HCMV antiviral -37.8 and LASV entry inh inconclusive.
O=C1C(=O)N(Cc2cccnc2)[C@@H](c2ccccn2)/C1=C(/O)c1ccc(F)cc1 was read as Marburg entry inh 22.4%.

Assay outcomes deposited in PubChem BioAssay by National Center for Advancing Translational Sciences (NCATS).
